Data published in PubChem BioAssay AID1159580 (chemical genetic matrix, 2015).
The whole screen tested about 5,500 compounds, of which about 2,000 (36%) were called active. Not shown: some 18% with an inconclusive outcome. Cut-off read from the data, not from the text of the source: active = normalized growth mostly below about 0.91 (no sharp cut-off); inconclusive = no clear call, values can overlap the other calls; inactive = mostly above about 0.92. The list shows a part of the results.

Experiment: chemical genetic growth profiling, strain panel (AID 1159580);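 note: tested at 20 µM; growth read once vehicle control cultures reached saturation at 30 °C; 1 = growth at the plate median or of vehicle wells; lower values mean less growth of the strain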
Conditions: S. cerevisiae deletion strains, growth OD

Measured: normalized growth

CN1c2ccccc2C(C)(C)C12C=Cc1cc(O)ccc1O2 (stereo unspecified)
inactive: locus YAR019C, strain CDC15, active compounds read low 0.981 | locus YBL105C, strain PKC1, active compounds read low 0.981 | locus YBR135W, strain CKS1, active compounds read low 0.977 | locus YBR136W, strain MEC1, active compounds read low 0.981 | locus YBR160W, strain CDC28, active compounds read low 0.984 | locus YDL017W, strain CDC7, active compounds read low 0.974 | locus YDL028C, strain MPS1, active compounds read low 0.979 | locus YDL101C, strain DUN1, active compounds read low 0.975 | locus YDL108W, strain KIN28, active compounds read low 0.974 | locus YDL132W, strain cdc53, active compounds read low 0.977 | locus YDL214C, strain PRR2, active compounds read low 0.986 | locus YDR052C, strain DBF4, active compounds read low 0.982 | locus YDR054C, strain cdc34, active compounds read low 0.97 | locus YDR226W, strain ADK1, active compounds read low 0.972 | locus YDR477W, strain SNF1, active compounds read low 0.971 | locus YER123W, strain YCK3, active compounds read low 0.987 | locus YER133W, strain GLC7, active compounds read low 0.974 | locus YFL009W, strain cdc4, active compounds read low 0.968 | locus YFL029C, strain CAK1, active compounds read low 0.978 | locus YFR003C, strain YPI1, active compounds read low 0.976 | locus YFR019W, strain FAB1, active compounds read low 0.993 | locus YFR028C, strain CDC14, active compounds read low 0.976 | locus YGR040W, strain KSS1, active compounds read low 0.972 | locus YGR052W, strain FMP48, active compounds read low 1.01 | locus YGR092W, strain DBF2, active compounds read low 0.996 | locus YHR030C, strain SLT2, active compounds read low 0.897 | locus YHR079C, strain IRE1, active compounds read low 1.01 | locus YHR082C, strain KSP1, active compounds read low 1.06 | locus YHR205W, strain SCH9, active compounds read low 0.985 | locus YIL147C, strain SLN1, active compounds read low 0.978 | locus YJL095W, strain BCK1, active compounds read low 1.01 | locus YJL128C, strain PBS2, active compounds read low 0.942 | locus YJL157C, strain FAR1, active compounds read low 0.978 | locus YJR016C, strain ILV3, active compounds read low 0.968 | locus YJR066W, strain TOR1 (second series), active compounds read low 0.965 | locus YJR066W, strain TOR1, active compounds read low 1.08 | locus YKL048C, strain ELM1, active compounds read low 0.975 | locus YKL067W, strain YNK1, active compounds read low 0.975 | locus YKL101W, strain HSL1, active compounds read low 0.962 | locus YKL193C, strain SDS22, active compounds read low 0.973 | locus YKL203C, strain TOR2, active compounds read low 1.05 | locus YLR113W, strain HOG1, active compounds read low 0.891 | locus YLR133W, strain CKI1, active compounds read low 0.984 | locus YLR403W, strain SFP1, active compounds read low 1.01 | locus YML070W, strain DAK1, active compounds read low 0.978 | locus YMR001C, strain CDC5, active compounds read low 0.971 | locus YMR205C, strain PFK2 (second series), active compounds read low 0.991 | locus YMR277W, strain FCP1, active compounds read low 0.973 | locus YNL006W, strain LST8, active compounds read low 0.978 | locus YNL020C, strain ARK1, active compounds read low 0.982 | locus YNL161W, strain CBK1, active compounds read low 0.973 | locus YNL183C, strain NPR1, active compounds read low 1.08 | locus YNL207W, strain RIO2, active compounds read low 0.974 | locus YNL222W, strain SSU72, active compounds read low 0.986 | locus YNL307C, strain MCK1 (second series), active compounds read low 0.978 | locus YOL078W, strain AVO1, active compounds read low 0.975 | locus YOL136C, strain PFK27, active compounds read low 0.991 | locus YOR061W, strain CKA2, active compounds read low 0.993 | locus YOR119C, strain RIO1, active compounds read low 1.05 | locus YOR231W, strain MKK1, active compounds read low 1.02 | locus YOR329C, strain SCD5, active compounds read low 0.985 | locus YPL031C, strain PHO85, active compounds read low 0.962 | locus YPL153C, strain RAD53, active compounds read low 0.958 | locus YPL204W, strain HRR25, active compounds read low 0.943 | locus YPL209C, strain IPL1, active compounds read low 0.974 | locus YPL256C, strain CLN2, active compounds read low 0.899 | locus YPR025C, strain CCL1, active compounds read low 0.993 | locus YPR106W, strain ISR1, active compounds read low 0.984 | locus YPR111W, strain DBF20, active compounds read low 0.977 | strain NNK1, active compounds read low 0.989 | strain TSCII, active compounds read low 0.978
